An excerpt weighted towards active compounds, which were near 8% of everything screened.
HT1080 IDH1KD tx: qHTS for induction of synthetic lethality in tumor cells producing 2HG: qHTS for the HT-1080-IDH1KD cell line | HT-1080 IDH1 knockdown viability, ATP luminescence, 48 h | 360,000 tested, 2% active | Potency, µM (series often up to 46.1 µM), without a hit: at the highest dose activity, negative = toxicity, actives largely listed as cytotoxic;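 note: 0% = DMSO wells and -100% = cell-free medium wells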
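CellTiter-Glo luminescence after 48 h compound exposure at 37 degrees C of IDH1-knockdown HT-1080 cells in 5% FBS RPMI. %Activity scaled between DMSO wells and cell-free media wells, with curves fitted and assigned curve classes.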
SW480 rerep: A quantitative high throughput screen for small molecules that induce DNA re-replication in SW480 colon adenocarcinoma cells; Potency, µM (top dose mostly 46.1 µM), without a hit: at the top dose re-replication activation, actives largely listed as activators; SW480 DNA re-replication, Hoechst DNA content imaging, 48 h; 340,000 tested, 1.8% active; note: % of control where 0% means no effect; nearly all actives have a fitted effect of over 55% in size
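SW480 cells exposed to compounds for 48 hr at 37 C, 5% CO2, then Hoechst-stained 40 min. Nuclear DNA content imaged by fluorescence scanning (405 nm excitation, 500-530 nm emission); re-replication scored as increased high-intensity nuclei.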
KB-3-1 tox: qHTS assay for MDR1-selective chemotherapeutics: Primary screen using the parental adenocarcinoma cell KB-3-1. KB-3-1 viability, CellTiter-Glo ATP luminescence, 72 h. 400,000 tested, 1.4% active. Potency, µM (top dose mostly 46.1 µM), usual class: cytotoxic; note: % is set by controls: 0 for no effect and ±100 for the full control effect; nearly all actives have a fitted effect of over 60% in size
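Cells are dispensed, compounds pinned in, plates held at 37 °C for 72 h, then CellTiter-Glo is added and luminescence read after 10 minutes. Cell line: parental KB-3-1 in phenol-red-free DMEM, 10% FBS.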
MCF10A rerep: A quantitative high throughput screen for small molecules that induce DNA re-replication in MCF 10a normal breast cells | Potency, µM (doses to about 46.1 µM), without a hit: top-dose activity, positive = re-replication, usual class: activators | 350,000 tested, 2.9% active | MCF 10A DNA re-replication, Hoechst nuclear intensity, 48 h | AID 624296, 2012; note: % of control where 0% means no effect; nearly all actives have a fitted effect of over 50% in size
HT1080NT lethal: qHTS for induction of synthetic lethality in tumor cells producing 2HG: qHTS for the HT-1080-NT fibrosarcoma cell line. 360,000 tested, 1.6% active. Potency, µM (top dose mostly 46.1 µM), for the others: at the top dose activity, negative = less viability, hits mostly cytotoxic. HT-1080-NT fibrosarcoma viability, CellTiter-Glo ATP luminescence, 48 h;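 note: NT is the 2HG producing partner of a matched IDH1 knockdown line; 0% = DMSO-treated cells and -100% = media-only wells without cells; nearly all actives have a fitted effect of over 55% in size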
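750 cells/well, RPMI + 5% FBS; 2 h settle, compound pin-transfer, 48 h at 37 degrees C. CellTiter-Glo 10 min RT, luminescence. Normalized to DMSO and media-only wells.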
KB-V1 cytotox: qHTS assay for MDR1-selective chemotherapeutics: Primary screen using the drug-selected MDR subline cells KB-V1 | 400,000 tested, 3.4% active | AID 1347076, 2019 | Potency, µM (titrated, usually from 46.1 µM), most hits filed as cytotoxic | KB-V1 MDR cells viability, CellTiter-Glo, 72 h; note: % is set by controls: 0 for no effect and ±100 for the full control effect; nearly all actives have a fitted effect of over 60% in size
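qHTS viability screen in drug-selected KB-V1 MDR cells: 72 h compound treatment at 37 degrees C, ATP luminescence end point.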
Starred values were filed as active, the others as inactive; i = inactive; u = inconclusive; x = no result shown; [ ] = remark or other dose. Calls come from the whole dose curve; as a rule, active = well fitted curve in the direction sought with a large enough effect; inconclusive = small, poorly fitted or top-dose-only effect, or another doubt; inactive = no such curve, though single readings can be large; an effect the other way counts as inactive or inconclusive. Potency is the fitted concentration of half-maximal effect.

SMILES	HT1080 IDH1KD tx	SW480 rerep	KB-3-1 tox	MCF10A rerep	HT1080NT lethal	KB-V1 cytotox
COc1ccc(-n2c(O)c(/C(C)=N/Nc3ccccc3)c(=O)[nH]c2=O)cc1	1.8µM*	-94%	i	15%	1.6µM*	i
O=Nc1c(O)c2ccccc2c2ccccc12	2.9µM*	1.8µM*	4.6µM*	6.5µM*	6.5µM*	16µM*
CC(=O)c1ccc2c(c1)C1C(Cl)C(Sc3ccccc3[N+](=O)[O-])CC1C(C(=O)O)N2 (stereo unspecified)	5%	1%	i	-44%	5%	10µM*
Clc1ccc(COC(Cn2ccnc2)c2ccc(Cl)cc2Cl)c(Cl)c1 (stereo unspecified)	u	u	i	12µM*	23µM*	u
Cc1cccc(C)c1-n1nnnc1C(CCc1ccccc1)N1CCC(n2c(=O)[nH]c3ccccc32)CC1 (stereo unspecified)	15%	x	u	x	13%	u
C1=NCCc2c1[nH]c1ccccc21	16µM*	4.1µM*	u	16µM*	u	16µM*
CCOC(=O)c1c(-n2c(C)cc(C=C3C(=O)NC(=S)NC3=O)c2C)sc2c1CCCC2	u	u	u	18µM*	u	i
COCCOC(=O)c1c(N)n(Cc2ccccc2)c2nc3ccccc3nc12	-23%	25%	i	2%	-25%	i
S=C(S)N1CCCC1	3%	3%	i	u	0%	i
COc1ccc(CN2Cc3cnnn3-c3ccccc3C2C)cc1 (stereo unspecified)	u	u	13µM*	u	-24%	u
CCC(c1nnnn1-c1ccc(OC)cc1)N1CCC(n2c(=O)[nH]c3ccccc32)CC1 (stereo unspecified)	2%	x	i	x	1%	i
CCS(=O)(=O)N1Cc2cc(C(=O)N(C)C)nc(-c3cccc(-c4ccc(F)cc4)c3)c2[C@H]1CCO	23µM*	x	i	x	-2%	i
CC1OC(C)OC(C)O1 (stereo unspecified)	x	2%	x	-1%	x	x
O=S1(=O)N(Cc2ccccc2Cl)CCCN1Cc1ccccc1Cl	x	x	i	x	x	i
OC(c1ccccc1)(c1ccc(Cl)cc1)C1CN2CCC1CC2 (stereo unspecified)	16µM*	u	u	u	u	u
CCc1ccc2nc(N3CCC(C(=O)N4CCC5(CC4)OCCO5)CC3)sc2c1	-25%	-55%[1.84 µM]	u	u	u	i
O=P(O)(O)CN1CCNCCN(CP(=O)(O)O)CCNCC1	15µM*	4.1µM*	u	25%	3%	u
COc1ccc(-n2c(-c3ccc(C)cc3)nc3ccccc3c2=O)cc1	-1%	-16%	i	6%	0%	i
CCCc1nc2ccc(Br)cc2c(=O)n1-c1ccc([N+](=O)[O-])c(C(F)(F)F)c1	u	u	u	u	u	16µM*
CNC(=O)OCC[N+](C)(C)C	x	1%	x	1%	x	x
CCCCCCCCN1C(=O)[C@H](CC(=O)NCCCC)C[C@@]2(C(=O)OCC)CCCC=C12	u	x	u	x	u	21µM*
O=S(=O)(c1ccc(F)c(F)c1F)N1CCN(c2ncnc3sccc23)CC1	-29%	u	u	u	-6%	2.3µM*
CCCCN1CC(=O)N2[C@H]3c4cc(C)ccc4OC[C@@H]3[C@H](c3ccccc3)[C@]2(C)C1=O	9%	-4%	i	u	3%	u
O=c1[nH]c2ccccc2n1C1CCN(C(c2ccnc3ccccc23)c2nnnn2-c2ccc3c(c2)OCCO3)CC1 (stereo unspecified)	16µM*	x	u	x	u	u
Cc1cc(C)cc(N2C(=O)NC(=O)/C(=C\c3cccn3-c3ccccc3)C2=O)c1	u	u	u	u	-21%	18µM*
SMILES	HT1080 IDH1KD tx	SW480 rerep	KB-3-1 tox	MCF10A rerep	HT1080NT lethal	KB-V1 cytotox
Cc1cc(C)n(-c2ccc(NN=C(C#N)C#N)cc2)n1	u	113%	i	u	9%	i
O=C1N=NC2=C1c1c3ccccc3c(O)n1CC2	16%	-4%	i	-32%	0%	i
COC(=O)C1=C(c2cc3ccccc3s2)C[C@@H]2CC[C@H]1N2C(=O)N1CCOCC1	8.2µM*	u	u	u	9.2µM*	i
CCC(c1nnnn1Cc1ccccc1)N1CCC(n2c(=O)[nH]c3ccccc32)CC1 (stereo unspecified)	u	x	i	x	26µM*	u
COc1cc2c(c(OC)c1O)-c1ccc(OC)c(=O)cc1C(NC(=O)C(F)(F)F)CC2 (stereo unspecified)	u	0.12µM*	u	u	0.013µM*	u
Cc1ccc(Cn2cc(C=O)c(-c3ccc(C)cc3)n2)cc1	1%	10%	i	u	7%	16µM*
CCCCCCC(=O)CCCCCC/C=C/C[C@@H](O)[C@H](O)[C@@](N)(CO)C(=O)O	x	2%	x	11%	x	x
C/C(=C/CCC(C)[C@H]1CC[C@@]2(C)C3=C(CC[C@]12C)[C@@]1(C)CCC(=O)C(C)(C)[C@@H]1CC3)C(=O)O (stereo partly specified)	6%	1%	i	u	3%	i
CCCOP(=O)(OCCC)C(Nc1cccc(C(F)(F)F)c1)c1ccc(C)cc1 (stereo unspecified)	u	u	u	-8%	u	12µM*
CC(C)(N)Cc1ccc(Cl)cc1	x	-6%	x	-1%	x	x
COC(=O)C12OCC34C(CC5C(C)=C(O)C(=O)CC5(C)C3C(O)C1O)OC(=O)C(OC(=O)/C=C(\C)C(C)C)C24 (stereo unspecified)	0.026µM*	u	0.18µM*	18%	u	3.3µM*
O=C(Nc1nnc(SCc2ccccc2Cl)s1)C1COc2ccccc2O1 (stereo unspecified)	-1%	-7%	i	u	15%	i

Screening data as filed in PubChem.
